# Data from PubChem BioAssay (Tox21).
# Several values for one entry are separate records, joined by “and”; a condition that tells them apart may be missing. Equal entries are not always repeated. Records with an inconclusive call do not appear. Activity calls are given as the source filed them. Unless noted, calls come from the whole dose curve; as a rule, active = well fitted cell-killing curve with a large enough effect in the repeat runs; inconclusive = weak or mixed curves, or effect the other way; inactive = no such curve, though single readings can be large or run the other way.
# Assay: qHTS assay for small molecule agonists of the antioxidant response element (ARE) signaling pathway (AID 743202; active = well fitted activation curve with a large enough effect in the signal ratio in the repeat runs, not every such curve was filed as active; the % refers to the signal ratio; note: potency is the fitted concentration of half-maximal effect)
# Conditions: HepG2 ARE-bla reporter, beta-lactamase FRET, 16 h; series mostly up to 73.3 µM; activation: at the top concentration
# Outline: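 HepG2 ARE-bla cells; 16 h treatment at 37 C; FRET-based beta-lactamase fluorescence read after 2 h substrate incubation at room temperature.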
# % is set by controls: 0 for no effect and ±100 for the full control effect.
Compound,activation,Potency
O=S1(=O)OC(c2cc(Br)c(O)c(Br)c2)(c2cc(Br)c(O)c(Br)c2)c2ccccc21,8.2% (inactive),–
Cc1cc(=O)[nH]o1,-11.2% [at 94.8 µM] (inactive),–
Nc1nc(=S)[nH][nH]1,-2.13% (inactive),–
CC1(C)[C@H](C=C(Cl)Cl)[C@@H]1C(=O)O[C@@H](C#N)c1cccc(Oc2ccccc2)c1,-5.49% (inactive),–
CC[C@H]1C[C@H]2[C@@H]3CCC4=CC(=O)CC[C@@H]4[C@H]3CC[C@]2(C)[C@H]1O,–,29.8 µM (active)
c1ccc(CN2CCNCC2)cc1,3.76% [at 260 µM] (inactive),–
CC(C)N(CCC(C(N)=O)(c1ccccc1)c1ccccn1)C(C)C (stereo not given),-5.97% (inactive),–
O=C(CBr)OCc1ccccc1,16% (inactive),–
[CH3][Sn]([CH3])([Cl])[Cl],–,34.4 µM (active)
Clc1cccc2ccccc12,8.84% (inactive),–
O=NN1CCCCCC1,-10.5% (inactive),–
CCCCN(N=O)C(=N)N[N+](=O)[O-],8.1% [at 94.8 µM] (inactive),–
Nc1ccc(N=Nc2ccc(-c3ccc(N=Nc4c(S(=O)(=O)O)cc5cc(S(=O)(=O)O)c(N=Nc6ccccc6)c(O)c5c4N)cc3)cc2)c(N)c1,6.82% (inactive),–
C=CC(=O)OC,-11.9% [at 94.8 µM] (inactive),–
CCCCCCCCCCOC(=O)c1ccccc1C(=O)OCCCCCCCCCC,-2.28% (inactive),–
C=CCN1CC[C@]23c4c5ccc(O)c4O[C@H]2C(=O)CC[C@@]3(O)[C@H]1C5,11% (inactive),–

# Assay: qHTS assay for small molecule agonists of the antioxidant response element (ARE) signaling pathway - cell viability counter screen (AID 743203; calls by dose curve; note: nearly all actives have a fitted effect of over 55% in size; note: potency is the fitted concentration of half-maximal effect)
# Conditions: ARE-bla HepG2 viability, CellTiter-Glo luminescence, 16 h; series mostly up to 73.3 µM; viability change, negative = cytotoxic: at the top concentration
# Outline: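 Luminescence read-out (CellTiter-Glo, 30 min at room temperature) measured cell viability in the same wells as the ARE beta-lactamase reporter. HepG2 ARE-bla cells were treated with compounds for 16 hrs at 37C/5% CO2.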
Compound,"viability change, negative = cytotoxic",Potency
C[C@H]1CNCCc2ccc(Cl)cc21,0.771% (inactive),–
O=C(O)C(F)(F)C(F)(F)C(F)(F)C(F)(F)C(F)(F)C(F)(F)C(F)(F)C(F)(F)C(F)(F)C(F)(F)F,11.4% (inactive),–
Cc1cc(=O)[nH]o1,1.9% [at 94.8 µM] (inactive),–
CC(C)=CCOc1c2occc2cc2ccc(=O)oc12,6.96% (inactive),–
CC1(C)[C@H](C=C(Cl)Cl)[C@@H]1C(=O)O[C@@H](C#N)c1cccc(Oc2ccccc2)c1,-5.5% (inactive),–
COC(=O)C(C)N(C(=O)Cc1ccccc1)c1c(C)cccc1C (stereo not given),14.2% (inactive),–
CC[C@H]1C[C@H]2[C@@H]3CCC4=CC(=O)CC[C@@H]4[C@H]3CC[C@]2(C)[C@H]1O,-7.27% (inactive),–
COc1nn(C(=O)NS(=O)(=O)c2ccccc2OC(F)(F)F)c(=O)n1C,2.49% (inactive),–
c1ccc(CN2CCNCC2)cc1,10.3% [at 260 µM] (inactive),–
CC(C)N(CCC(C(N)=O)(c1ccccc1)c1ccccn1)C(C)C (stereo not given),-11.3% (inactive),–
O=C(CBr)OCc1ccccc1,5.03% (inactive),–
CN1C(=O)C(O)N=C(c2ccccc2)c2cc(Cl)ccc21 (stereo not given),-0.344% [at 94.8 µM] (inactive),–
C=CCC1([C@H](C)CCC)C(=O)NC(=O)NC1=O,-2.83% (inactive),–
CCCCC(CC)COP(=O)(Oc1ccccc1)Oc1ccccc1 (stereo not given),-29.5% (inactive),–
[CH3][Sn]([CH3])([Cl])[Cl],–,inactive
C(=NC1CCCCC1)=NC1CCCCC1,–,3.08 µM (active) and 3.06 µM (active)
Clc1cccc2ccccc12,-0.226% (inactive),–
CCCCN(N=O)C(=N)N[N+](=O)[O-],-12.9% [at 94.8 µM] (inactive),–
Nc1ccc(N=Nc2ccc(-c3ccc(N=Nc4c(S(=O)(=O)O)cc5cc(S(=O)(=O)O)c(N=Nc6ccccc6)c(O)c5c4N)cc3)cc2)c(N)c1,-1.87% (inactive),–
CCC(COC(=O)c1cc(OC)c(OC)c(OC)c1)(c1ccccc1)N(C)C (stereo not given),-1.83% (inactive),–
C=CC(=O)OC,6.96% [at 94.8 µM] (inactive),–
CCCCCCCCCCOC(=O)c1ccccc1C(=O)OCCCCCCCCCC,2.56% (inactive),–
C=CCN1CC[C@]23c4c5ccc(O)c4O[C@H]2C(=O)CC[C@@]3(O)[C@H]1C5,-2.15% (inactive),–

# Assay: qHTS assay for small molecule activators of the heat shock response signaling pathway - cell viability counter screen (AID 743209); note: nearly all actives have a fitted effect of over 50% in size
# Conditions: HSE-bla HeLa viability, CellTiter-Glo luminescence, 5 h; series mostly up to 62.6 µM; activity change, negative = cytotoxicity: at the top concentration
# Outline: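 HSE-bla HeLa; 1500 cells/well; overnight 37 C, 5% CO2; compound 5 h 37 C; LiveBLAzer B/G substrate 2.5 h RT; CellTiter-Glo 30 min RT; luminescence.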
Compound,"activity change, negative = cytotoxicity",Potency
C[C@H]1CNCCc2ccc(Cl)cc21,1.28% (inactive),–
CCOC(=O)[C@]1(c2ccccc2)Oc2ccccc2[C@@H]1N,1.35% (inactive),–
O=C(O)C(F)(F)C(F)(F)C(F)(F)C(F)(F)C(F)(F)C(F)(F)C(F)(F)C(F)(F)C(F)(F)C(F)(F)F,4.51% (inactive),–
Cc1cc(=O)[nH]o1,4.78% [at 81.1 µM] (inactive),–
Nc1nc(=S)[nH][nH]1,1.07% (inactive),–
CC(C)=CCOc1c2occc2cc2ccc(=O)oc12,-7.69% (inactive),–
COc1cc(Cl)c(OC)cc1Cl,3.77% (inactive),–
CC1(C)[C@H](C=C(Cl)Cl)[C@@H]1C(=O)O[C@@H](C#N)c1cccc(Oc2ccccc2)c1,-1.41% (inactive),–
COC(=O)C(C)N(C(=O)Cc1ccccc1)c1c(C)cccc1C (stereo not given),-5.32% (inactive),–
CC[C@H]1C[C@H]2[C@@H]3CCC4=CC(=O)CC[C@@H]4[C@H]3CC[C@]2(C)[C@H]1O,6.3% (inactive),–
COc1nn(C(=O)NS(=O)(=O)c2ccccc2OC(F)(F)F)c(=O)n1C,6.42% (inactive),–
c1ccc(CN2CCNCC2)cc1,2.67% [at 232 µM] (inactive),–
CC(C)N(CCC(C(N)=O)(c1ccccc1)c1ccccn1)C(C)C (stereo not given),6.46% (inactive),–
O=C(CBr)OCc1ccccc1,-4.33% (inactive),–
CN1C(=O)C(O)N=C(c2ccccc2)c2cc(Cl)ccc21 (stereo not given),0.891% [at 81.1 µM] (inactive),–
C=CCC1([C@H](C)CCC)C(=O)NC(=O)NC1=O,11.1% [at 81.1 µM] (inactive),–

Compound,"activity change, negative = cytotoxicity",Potency
CCCCC(CC)COP(=O)(Oc1ccccc1)Oc1ccccc1 (stereo not given),-14% (inactive),–
COP(=S)(OC)Oc1cc(Cl)c(I)cc1Cl,-1.99% (inactive),–
[CH3][Sn]([CH3])([Cl])[Cl],-31.3% [at 81.1 µM] (inactive),–
C(=NC1CCCCC1)=NC1CCCCC1,–,inactive
Clc1cccc2ccccc12,-0.084% (inactive),–
CO/C=C(/C(=O)OC)c1ccccc1COc1cccc(C(F)(F)F)n1,-5.05% (inactive),–
CC1(C)CCC(Cc2ccc(Cl)cc2)C1(O)Cn1cncn1 (stereo not given),-11.5% (inactive),–
O=NN1CCCCCC1,-0.208% (inactive),–
Nc1ccc(N=Nc2ccc(-c3ccc(N=Nc4c(S(=O)(=O)O)cc5cc(S(=O)(=O)O)c(N=Nc6ccccc6)c(O)c5c4N)cc3)cc2)c(N)c1,-9.62% (inactive),–
COCCOCCO,3.22% [at 81.1 µM] (inactive),–
CCC(COC(=O)c1cc(OC)c(OC)c(OC)c1)(c1ccccc1)N(C)C (stereo not given),1.23% (inactive),–
C=CC(=O)OC,-2.82% [at 81.1 µM] (inactive),–
CC(C)(C)C(O)C(Oc1ccc(Cl)cc1)n1cncn1 (stereo not given),16.6% (inactive),–
CCCCCCCCCCOC(=O)c1ccccc1C(=O)OCCCCCCCCCC,-2.58% (inactive),–
C=CCN1CC[C@]23c4c5ccc(O)c4O[C@H]2C(=O)CC[C@@]3(O)[C@H]1C5,12.7% (inactive),–
